ChEMBL document CHEMBL1157539, “Thousands of chemical starting points for antimalarial lead identification” (Nature, 2010)
Residues, ends and D or L forms follow the SMILES beside them. *: point of attachment. Octanoyl = CCCCCCCC(=O)*

How the values were obtained:
Type in all cases: functional
Plasmodium falciparum [1] = assay: GSK_TCMDC: Inhibition of Plasmodium falciparum 3D7 in whole red blood cells, using parasite LDH activity as an index of growth. Test compounds present at 2uM
Plasmodium falciparum [2] = assay: GSK_TCMDC: Inhibition of Plasmodium falciparum Dd2 in whole red blood cells, using parasite LDH activity as an index of growth. Test compounds present at 2uM
HepG2 = assay: GSK_TCMDC: Percent inhibition of human HepG2 cell line. Test compounds present at 10uM.

| Compound | Inhibition (Plasmodium falciparum [1]) | Inhibition (Plasmodium falciparum [2]) | Inhibition (HepG2) |
| --- | --- | --- | --- |
| Cc1cc(=NN=CC=Cc2ccccc2)c2ccc(F)cc2[nH]1 | 100% | 30% | 14% |
| O=C(O)C[C@H](NC(=O)CCCNC(=O)c1cccc(-c2ccc(Cl)c(Cl)c2)c1)C(=O)O | 91% | 0% | 5% |
| C[C@H](Cc1ccc(S(=O)(=O)c2ccc(C[C@@H](C)NC[C@H](O)c3cccc(Cl)c3)cc2)cc1)NC[C@H](O)c1cccc(Cl)c1.Cl | 99% | 98% | 100% |
| Br.CCC(C)Oc1ccc(CCCON2C(N)=NC(N)=NC2(C)C)cc1 (centres undefined) | 92% | 95% | 65% |
| Br.CC1(C)NC(N)=NC(=N)N1OCCSCc1cc(Cl)sc1Cl | 93% | 72% | 70% |
| Cc1nc(N)nc(N)c1OCCCCCCOc1ccccc1.Cl | 95% | 0% | 59% |
| COCC(=O)N(Cc1ccccc1-c1cccc(CNCc2ccc3c(c2)OCO3)c1)C1CCN(Cc2ccccc2)CC1.O=C(O)C(F)(F)F | 94% | 72% | 33% |
| Cc1ccccc1NC(=O)NC1CCN(CCCCCNC(=O)/C=C/c2ccc(Cl)c(Cl)c2)CC1 | 100% | 20% | 13% |
| COc1ccc(CC(=O)NC(CCN2CCC3(CC2)CN(S(C)(=O)=O)c2ccccc23)c2ccc(Cl)c(Cl)c2)cc1OC (centres undefined) | 92% | 77% | 10% |
| COc1ccc(NC(=O)/C=C/c2ccc(Cl)c(Cl)c2)cc1N1CCN(C)CC1 | 90% | 20% | 23% |
| CCNc1cc(C(=O)N[C@@H](Cc2ccccc2)[C@H](O)CN[C@@H](C)c2cccc(OC)c2)cc(N2CCCC2=O)c1.O=CO | 95% | 65% | 5% |
| COc1ccc2ncc(F)c(CCN3C4CCC3CC(NCc3ccc5c(c3)OCCO5)C4)c2n1.Cl (centres undefined) | 100% | 35% | 27% |
| O=C(NC1CCN(Cc2ccc3c(c2)OCCO3)CC1)c1ccc(-c2cccc(C(F)(F)F)c2)s1.O=C(O)C(F)(F)F | 100% | 35% | 99% |
| CC(CN1CCN(C)CC1)C(=O)Nc1ccc(-c2ccc(-c3nc4ccccc4[nH]3)s2)cc1 (centres undefined) | 100% | 79% | 5% |
| CCCCc1cc(N2CCC(NC(C)=O)C2)nc(Nc2ccc(C)cc2)n1 (centres undefined) | 95% | 1% | 2% |
| O=C(c1ccc(Cl)cc1)C1CCCN(C2CCN(CCc3ccccc3)CC2)C1 (centres undefined) | 96% | 51% | 37% |
| COc1ccc(CCN2CCC(NCc3cccc(N(C)C)c3)CC2)cc1 | 98% | 7% | 18% |
| Cc1nnsc1C(=O)Nc1ccc(-c2ccc(-c3nc4ccccc4[nH]3)s2)cc1 | 92% | 38% | 49% |
| CCc1ccc(NC(=O)c2ccc(CN3CCCN(Cc4ccc(C)s4)CC3)cc2)cc1.O=C(O)C(F)(F)F | 87% | 0% | 48% |
| CCCCCC1c2[nH]c3ccccc3c2CCN1C(=O)OCc1ccccc1 (centres undefined) | 93% | 68% | 3% |
| COc1ccc2nccc([C@@H](O)CN3CCC(NC(=O)C(c4ccsc4)N4CCN(c5ccccc5)CC4)CC3)c2c1 (some centres undefined) | 95% | 17% | 24% |
| CCOc1ccc(NC(=O)c2cccc(CN3CCCN(Cc4cccc(O)c4)CC3)c2)cc1.O=C(O)C(F)(F)F | 95% | 23% | 22% |
| COc1ccc(-c2cccc(CNCc3ccc(F)cc3)c2)cc1S(=O)(=O)NCCN1CCCC1.O=C(O)C(F)(F)F | 100% | 16% | 20% |
| Cl.N#Cc1cccc(/C=C/C(=O)NC2CCC(CCN3CCc4ccc(-c5cnccn5)cc4CC3)CC2)c1 (centres undefined) | 93% | 47% | 22% |

| Compound | Inhibition (Plasmodium falciparum [1]) | Inhibition (Plasmodium falciparum [2]) | Inhibition (HepG2) |
| --- | --- | --- | --- |
| COc1cc2c(OC)cccc2cc1CNCCCCCCNCc1cc2cccc(OC)c2cc1OC.CS(=O)(=O)O | 95% | 7% | 59% |
| COc1cccc(Nc2nc(N)c3ccccc3n2)c1.Cl | 88% | 47% | 18% |
| COc1ccc2ncc(Cl)c([C@H](O)CN3CCC(NCc4cc5c(cn4)OCCO5)CC3)c2c1.Cl | 100% | 100% | 10% |
| Cc1ccc(N2C(=O)C3C(C2=O)C2(c4ccccc4)C(=O)C3(c3ccccc3)C(c3ccccc3)=C2c2ccccc2)c(C)c1 (centres undefined) | 96% | 96% | 3% |
| Cl.O=S(=O)(c1ccc(OCc2ccc(Cl)cc2)cc1)c1cc2c(cc1OCc1ccccc1)CCN(C1CCC1)CC2 | 89% | 13% | 17% |
| CCNc1cc(C(=O)N[C@@H](Cc2ccccc2)[C@H](O)CNC2CCC(F)(F)CC2)c(F)c(N2CCCCS2(=O)=O)c1.O=CO | 100% | 97% | 0% |
| O=C(Nc1ccc(OC(F)(F)F)cc1)Nc1ccc([N+](=O)[O-])cc1 | 100% | 100% | 41% |
| Cl.N#Cc1ccc(C2CCN(CC[C@H](N)Cc3ccc(Cl)s3)CC2)cc1 | 92% | 30% | 31% |
| Oc1cc(NCCCNC2CCc3c(Cl)cc(Cl)cc32)nc2ccccc12 (centres undefined) | 100% | 29% | 3% |
| CCN(CCCN1CCCCC1)c1cc(C)nc(Nc2cccc(OC(F)(F)F)c2)n1.O=C(O)C(F)(F)F | 100% | 99% | 32% |
| Cc1cc(=O)[nH]c(-n2nc(C)cc2NC(=O)C(c2ccccc2)c2ccccc2)n1 | 96% | 77% | 31% |
| O=[N+]([O-])c1ccc2c(-c3ccccc3)c(-c3ccccc3)n(O)c2c1 | 97% | 11% | 8% |
| COc1cccc(C=CC(=O)N(CCN)Cc2ccccc2)c1.O=C(O)C(=O)O | 99% | 0% | 0% |
| O=C(Nc1cccnc1)c1cc(-c2cc(Cl)ccc2O)n[nH]1 | 98% | 85% | 7% |
| COc1ccc(CCN(C)CCc2ccc(NC(=O)c3cccc4c(=O)c5ccccc5sc34)cc2)cc1 | 95% | 33% | 24% |
| CC1(C)N=C(N)N=C(N)N1c1ccc([N+](=O)[O-])cc1.Cl | 93% | 1% | 3% |
| Nc1ncnc2cc(-c3cccc(NC(=O)Nc4ccccc4)c3)sc12 | 94% | 33% | 4% |
| CCCCCCCC(=O)N[C@@H](Cc1ccccc1)C(=O)N[C@H](C(=O)O)C(C)C (Octanoyl-Phe-Val-OH) | 89% | 0% | 0% |
| COc1ccc2nccc([C@@H](O)CN3CCC(NC(=O)Cc4cc5ccccc5s4)CC3)c2c1 | 92% | 42% | 16% |
| CC[C@H](C)CNC(=O)c1cccc(-c2cccc(CNCC3CNCCCO3)c2)n1.O=C(O)C(F)(F)F (some centres undefined) | 91% | 54% | 15% |
| N#Cc1ccc(N2CCN(C(=O)c3cccc(-c4noc(C(F)(F)F)n4)c3)CC2)nc1 | 84% | 58% | 18% |
| Cc1cc(N/N=C/c2ccc([N+](=O)[O-])cc2)c2ccc(F)cc2n1 | 100% | 22% | 0% |
| COc1cccc(-c2cc(C(=O)Nc3cc(Oc4ccc(O)cc4)cc([N+](=O)[O-])c3)on2)c1 | 89% | 30% | 16% |
| CCc1ccc(-n2cc(C(=O)c3cc(Br)ccc3O)cc(C#N)c2=O)cc1 | 97% | 30% | 9% |
